Laboratory results: PubChem BioAssay AID1159580 (chemical genetic matrix, 2015)
Where “and” joins values, the source holds several entries; their conditions need not be identical. Equal entries are not always repeated. Out of some 5,500 compounds screened, about 2,000 (36%) were called active. Not shown: some 18% with an inconclusive outcome. Cut-off read from the data, not from the text of the source: active = normalized growth mostly below about 0.91 (no sharp cut-off); inconclusive = no clear call, values can overlap the other calls; inactive = mostly above about 0.92. This is one part of the list.

Experiment: chemical genetic growth profiling, strain panel (AID 1159580);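 note: tested at 20 µM; growth read once vehicle control cultures reached saturation at 30 °C; 1 = growth at the plate median or of vehicle wells; lower values mean less growth of the strain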
Details: S. cerevisiae deletion strains, growth OD

Measured: normalized growth

CCN(CC)CCOC(=O)c1ccc(N)cc1
inactive: locus YAL013W, strain DEP1, hits give low values 0.955 | locus YAL021C, strain ccr4, hits give low values 0.964 | locus YAL026C, strain drs2, hits give low values 0.989 | locus YAL030W, strain snc1, hits give low values 0.986 | locus YAL040C, strain CLN3, hits give low values 1.04 | locus YBL061C, strain skt5, hits give low values 0.999 | locus YBR009C, strain hhf1, hits give low values 0.95 | locus YBR021W, strain FUR4, hits give low values 1.01 | locus YBR023C, strain chs3, hits give low values 0.976 | locus YBR171W, strain sec66, hits give low values 0.988 | locus YBR229C, strain ROT2, hits give low values 1.01 | locus YBR231C, strain swc5, hits give low values 1.01 | locus YBR279W, strain paf1, hits give low values 0.979 | locus YCL011C, strain gbp2, hits give low values 0.955 | locus YCL016C, strain dcc1, hits give low values 0.963 | locus YCL029C, strain bik1, hits give low values 0.989 | locus YCL061C, strain MRC1 (second series), hits give low values 0.977 | locus YCL061C, strain MRC1, hits give low values 0.975 | locus YCL069W, strain vba3, hits give low values 0.972 | locus YCR088W, strain abp1, hits give low values 0.978 | locus YDL005C, strain med2, hits give low values 0.99 | locus YDL035C, strain GPR1, hits give low values 1.01 | locus YDL040C, strain nat1, hits give low values 1 | locus YDL074C, strain BRE1, hits give low values 1.03 | locus YDL101C, strain DUN1, hits give low values 1.01 | locus YDL134C, strain PPH21, hits give low values 1.01 | locus YDL185W, strain tfp1, hits give low values 0.995 | locus YDL192W, strain arf1, hits give low values 0.986 | locus YDR001C, strain nth1, hits give low values 0.973 | locus YDR069C, strain doa4, hits give low values 0.998 | locus YDR101C, strain arx1, hits give low values 1 | locus YDR137W, strain rgp1, hits give low values 0.98 | locus YDR150W, strain NUM1, hits give low values 0.999 | locus YDR159W, strain sac3, hits give low values 0.928 | locus YDR162C, strain NBP2, hits give low values 1.01 | locus YDR195W, strain ref2 0.999 | locus YDR297W, strain sur2, hits give low values 0.986 | locus YDR318W, strain mcm21, hits give low values 0.977 | locus YDR334W, strain swr1, hits give low values 0.982 | locus YDR335W, strain msn5, hits give low values 0.981 | locus YDR363W, strain ESC2, hits give low values 1.01 | locus YDR388W, hits give low values 0.997 | locus YDR392W, strain spt3, hits give low values 0.928 | locus YDR502C, strain sam2, hits give low values 0.997 | locus YEL003W, strain gim4, hits give low values 0.98 | locus YEL037C, strain rad23, hits give low values 0.989 | locus YEL061C, strain CIN8 (second series), hits give low values 0.978 | locus YEL061C, strain CIN8, hits give low values 1.01 | locus YER002W, strain NOP16, hits give low values 0.984 | locus YER015W, strain faa2, hits give low values 1 | locus YER016W, strain bim1, hits give low values 0.979 | locus YER110C, hits give low values 0.999 | locus YER111C, strain swi4, hits give low values 0.977 | locus YER155C, strain BEM2 (second series), hits give low values 1.06 | locus YER155C, strain BEM2, hits give low values 1 | locus YER167W, strain BCK2, hits give low values 1 | locus YFR010W, strain ubp6, hits give low values 0.988 | locus YGL078C, strain dbp3, hits give low values 0.997 | locus YGL086W, strain mad1, hits give low values 0.994 | locus YGL167C, strain pmr1, hits give low values 0.997 | locus YGL173C, strain kem1, hits give low values 0.994 | locus YGL227W, strain vid30, hits give low values 0.984 | locus YGL240W, strain doc1, hits give low values 1.01 | locus YGL248W, strain PDE1, hits give low values 1.01 | locus YGL253W, strain hxk2, hits give low values 0.963 | locus YGR078C, strain PAC10, hits give low values 1.01 and 0.99 | locus YGR135W, strain pre9, hits give low values 0.997 | locus YGR229C, strain SMI1, hits give low values 0.964 | locus YGR252W, strain gcn5, hits give low values 0.998 | locus YHR013C, strain ard1, hits give low values 0.969 | locus YHR027C, strain rpn1, hits give low values 0.97 | locus YHR030C, strain SLT2, hits give low values 1 and 1.05 | locus YHR079C, strain IRE1 (second series), hits give low values 0.981 | locus YHR079C, strain IRE1, hits give low values 1.04 | locus YHR094C, strain hxt1, hits give low values 0.983 | locus YHR129C, strain ARP1, hits give low values 1.01 | locus YHR142W, strain chs7, hits give low values 0.972 | locus YHR200W, strain rpn10, hits give low values 0.997 | locus YIL066C, strain RNR3, hits give low values 1.01 | locus YIL073C, strain SPO22, hits give low values 0.969 | locus YIL125W, strain kgd1, hits give low values 0.995 | locus YIR030C, strain dcg1, hits give low values 0.993 | locus YJL092W, strain hpr5, hits give low values 0.992 | locus YJL095W, strain BCK1 (second series), hits give low values 0.993 | locus YJL095W, strain BCK1, hits give low values 1.03 | locus YJL115W, strain asf1, hits give low values 0.98 | locus YJL129C, strain trk1, hits give low values 0.989 | locus YJL134W, strain LCB3, hits give low values 0.999 | locus YJL154C, strain vps35, hits give low values 0.987 | locus YJL164C, strain tpk1, hits give low values 0.961 | locus YJL166W, strain qcr8, hits give low values 1.02 | locus YJL168C, strain set2, hits give low values 0.993 | locus YJL187C, strain SWE1 (second series), hits give low values 1.01 | locus YJR043C, strain POL32, hits give low values 1.01 | locus YJR066W, strain TOR1, hits give low values 0.999
